# Results reported in PubChem BioAssay AID463173 (ICCB-Longwood Screening Facility, Harvard Medical School, 2010).
# Screen size: about 52,000 compounds; about 1,700 (3.3%) were called active. This is one part of a sample in which actives are shown more often than they occur. Rule as the data show it: active = survival mostly below about 52% (no sharp cut-off); inactive = mostly above about 56%.
# Test system: Wild type
# Assay: S. aureus survival, RN4220 and DeltatarO strains – OD600, teichoic acid synthesis inhibitors, primary screen (AID 463173)
# Conditions: S. aureus RN4220 wild type/DeltatarO growth, OD600, 18 h, stronger effect = lower value, screened at 18.75 µg/mL (by protocol)
row,Structure (SMILES),survival
1,O=C(Nc1ccc(N2CCN(c3ccc(F)cc3)CC2)c(C(=O)O)c1)c1ccccc1F,76% (inactive)
2,CCc1ccc(NC(=O)CC2C(=O)N(c3ccccc3)C(=O)N2C(C)C)cc1 (stereo not drawn),-6% (active)
3,O=C(CSc1nc2cc(C(=O)NC3CCCC3)ccc2c(=O)n1CC1CCCO1)c1ccc(F)cc1 (stereo not drawn),70% (inactive)
4,CC1CCCCN1c1c(S(=O)(=O)c2ccc(Cl)cc2)cnc2ccccc12 (stereo not drawn),3% (active)
5,Cc1ccc(C(=O)Nc2ccccc2C(=O)OCc2cc(=O)n3nc(C4CC4)sc3n2)cc1,87% (inactive)
6,Cc1ccc(C)c(OCc2nc3ccccc3n2C)c1,85% (inactive)
7,CCOc1ccc(S(=O)(=O)c2c(C(=O)c3ccc(CC)cc3)cnc3ccc(C)cc23)cc1,87% (inactive)
8,Cc1cc(C(=O)Nc2cccc(C)c2C)c2c(C)nn(-c3cccc(F)c3)c2n1,73% (inactive)
9,COc1ccc(-c2nc3ccccc3o2)cc1NC(=O)COc1ccc(C(C)(C)C)cc1,2% (active)
10,COC(=O)CSc1nc(-c2ccccc2)cc(C(F)(F)F)n1,111% (inactive)
11,CCOc1ccc(N2CC(c3nc4ccccc4n3CCOc3ccc(CC)cc3)CC2=O)cc1 (stereo not drawn),79% (inactive)
12,Cc1nn(-c2ccccc2)c(OC(=O)C(C)(C)C)c1Sc1ccccc1,51% (inactive)
13,Cc1ccc(-c2onc(C)c2C)cc1S(=O)(=O)NCc1ccc(N(C)C)cc1,-4% (active)
14,CC1=C(C(=O)OCc2ccc(C)cc2)C(c2ccccc2F)CC(=O)N1 (stereo not drawn),115% (inactive)
15,N#Cc1ccc(S(=O)(=O)N2CCC(Oc3cccc(C(F)(F)F)c3)CC2)cc1,84% (inactive)
16,COc1cccc(CNC(=O)CN2C(=O)COc3ccc(S(=O)(=O)N4CCCCC4)cc32)c1,100% (inactive)
17,CCN(CC)C1=C(C(=O)c2ccccc2)NS(=O)(=O)c2ccccc21,103% (inactive)
18,CCc1ccc(C2C(C(=O)Nc3ccccc3C)=C(C)Nc3nc(SCc4cccc(OC)c4)nn32)cc1 (stereo not drawn),146% (inactive)
19,CCC(C)NC(=O)C1CCN(S(=O)(=O)c2ccc3c(ccn3CC)c2)CC1 (stereo not drawn),0% (active)
20,Cc1ccccc1CNC(=O)c1ccc(Cn2c(SCc3ccccc3)nc3cccnc32)cc1,-2% (active)
21,CCc1ccc(CNC(=O)c2cc3cc(S(=O)(=O)N4CCCCC4)ccc3n2C)cc1,47% (inactive)
22,Cc1nn2c(C)c(C(=O)NCC(C)c3ccccc3)cnc2c1-c1ccccc1 (stereo not drawn),75% (inactive)
23,Cc1ccc(C)c(CNC(=O)C2CCN(c3nc4ccccc4nc3C(F)(F)F)CC2)c1,88% (inactive)
24,CCn1c(CC(=O)Nc2ccccc2)n[nH]c1=S,107% (inactive)

row,Structure (SMILES),survival
1,COc1ccc(CCNC(=O)CSCc2nc(-c3cccc(C)c3)oc2C)cc1OC,74% (inactive)
2,Cc1ccc(NC(=O)c2cc(S(=O)(=O)NC3CCCCCC3)ccc2F)cc1F,79% (inactive)
3,CCn1c(=O)c2cc(C(=O)N(C)c3cc(C)ccc3C)sc2c2ccccc21,125% (inactive)
4,Cc1nc(SCc2cccc(Cl)c2)nc2c1CCCC2,-8% (active)
5,COc1ccc2c(Sc3ccccc3)c(C(=O)NCc3ccc(OC(C)C)cc3)[nH]c2c1,125% (inactive)
6,Cc1ccc(CNC(=O)C2CCN(Cc3nc(-c4cccc(Br)c4)oc3C)CC2)cc1,75% (inactive)
7,Cc1ccc(-c2nc(S(=O)(=O)c3ccc(Cl)cc3)c(N3CCCCC3)o2)cc1,5% (active)
8,COc1ccc(CCNC(=O)Cn2c(-c3ccc(F)cc3)cc(C(C)=O)c2C)cc1OC,54% (inactive)
9,Cc1cccc(-n2c(SCC(=O)Nc3ccccc3Cl)nc3n[nH]c(C)c3c2=N)c1,72% (inactive)
10,N#Cc1ccccc1NC(=O)Cn1cnc2onc(-c3cccc(F)c3)c2c1=O,105% (inactive)
11,CCN(CC)c1ncnc2c1cnn2-c1cc(Cl)ccc1C,-6% (active)
12,COc1ccc(OC)c(S(=O)(=O)NCCc2csc3nc(-c4ccccc4)nn23)c1,-3% (active)
13,Cc1ccc(CNS(=O)(=O)c2c(C(=O)N3CCC(C)CC3)c(C)n(C)c2C)cc1,76% (inactive)
14,CCn1c2ccccc2c2cc(CN3CCN(Cc4ccccc4Cl)CC3)ccc21,1% (active)
15,COc1ccc2cc3cc(C(=O)Nc4cc(C)c(Cl)cc4OC)oc3nc2c1,88% (inactive)
16,CCc1ccc(CNC(=O)C2CCN(C(=O)c3ccc(-n4c(C)cc5ccccc54)s3)CC2)cc1,81% (inactive)
17,Cc1ccc(-c2nc(-c3cc4cccc(OCc5cccc(C)c5)c4oc3=O)no2)cc1,71% (inactive)
18,CCCCCn1c(C(C)NC(=O)c2ccccc2)nc2ccccc21 (stereo not drawn),77% (inactive)
19,CCOC(=O)c1c(C)[nH]c(C)c1S(=O)(=O)N(C)CC(=O)Nc1ccc(C)c(N(C)C)c1,73% (inactive)
20,COc1ccc(C)cc1NC(=O)c1cc2c(s1)-c1ccccc1SC2,46% (inactive)
21,COc1ccc(-c2cc3nccc(-c4cc(Cl)c(C)cc4O)n3n2)cc1,82% (inactive)
22,COc1ccc(C(=O)N2c3ccccc3C(C)(c3ccc(Cl)cc3)CC2(C)C)cc1 (stereo not drawn),6% (active)
23,Cc1ccc(Cl)cc1N1CCN(C(=O)c2sc3nc4n(c(=O)c3c2C)CCC4)CC1,75% (inactive)
24,CCCCN1C(=O)c2[nH]nc(-c3ccccc3O)c2C1c1ccc(OCc2ccccc2)c(OC)c1 (stereo not drawn),64% (inactive)

row,Structure (SMILES),survival
1,Cc1ccc(Sc2ccc(N3CCCC(C(=O)Nc4ccc(F)cc4)C3)nn2)cc1 (stereo not drawn),60% (inactive)
2,Cc1ccc(-c2nn(CCC(N)=O)c(=O)c3ccccc23)cc1,65% (inactive)
3,Nc1ccc(N2CCOCC2)c(N)c1,113% (inactive)
4,CN(C(=O)c1c2c(nc3ccccc13)C(=O)N(C1CCCCC1)C2)c1ccc(F)cc1,-3% (active)
5,CCCNC(=O)c1cc2n(n1)CCCN(Cc1ccc(C)cc1)C2=O,129% (inactive)
6,O=C1COc2cc(S(=O)(=O)NCc3ccco3)c(Cl)cc2N1,73% (inactive)
7,COc1ccc(NC(=O)Cc2ccc(NC(=O)N3CCCCc4ccccc43)cc2)c(OC)c1,60% (inactive)
8,CCn1c(=NC(=O)c2ccc(S(=O)(=O)N3CCCCC3)cc2)sc2cccc(OC)c21,68% (inactive)
9,Cc1ccc(O)c(-c2n[nH]c3c2C(c2ccccc2F)N(Cc2ccco2)C3=O)c1 (stereo not drawn),11% (active)
10,CCOC(=O)c1ccc(CN(Cc2ccc(Cl)cc2Cl)S(=O)(=O)c2cccc(Cl)c2)cc1,73% (inactive)
11,Cc1cc(OC(C)C(=O)Nc2c(C(=O)c3ccc(F)cc3)oc3ccccc23)ccc1Cl (stereo not drawn),68% (inactive)
12,CCOc1cc(C(=O)N2CC(=O)Nc3ccc(F)cc3C2c2ccccc2)cc(OCC)c1OCC (stereo not drawn),75% (inactive)
13,CCCCCNC(=O)c1ccc2c(c1)ncn2-c1cccc(C)c1,-3% (active)
14,CC1CCN(C(=O)Cn2ncc3c4ccccc4n(Cc4ccc(Cl)cc4)c3c2=O)CC1,95% (inactive)
15,COc1ccc(CC(=O)Nc2ccc(-c3nc4ccccc4s3)c(C)c2)cc1OC,10% (active)
16,COc1ccc(S(=O)(=O)n2nc(C)c(S(=O)(=O)N3CCCCCC3)c2C)cc1OC,1% (active)
17,Cc1ccc(-n2c(=O)c3c(C)c(C)sc3n(Cc3ccc(F)cc3Cl)c2=O)cc1C,60% (inactive)
18,Cc1ccc(-c2nnn(CC(=O)N(CC(=O)NCCC(C)C)c3ccc(F)cc3)n2)cc1,84% (inactive)
19,CCCCOC(=O)c1ccc(NC(=O)C2(c3cccs3)CCOCC2)cc1,72% (inactive)
20,CCCCN(CC)C(=O)Cn1ncc2c3ccccc3n(CCC)c2c1=O,98% (inactive)
21,CCOc1cc(C(=O)NCCc2csc3nc(-c4ccccc4F)nn23)cc(OCC)c1OCC,87% (inactive)
22,CCN(CC)C(=O)Cn1c(=O)nc(-c2ccccc2F)c2cc(Cl)ccc21,73% (inactive)
23,Cc1cc(Br)ccc1NC(=O)c1cc2c(s1)-c1ccccc1SC2,78% (inactive)
24,CC1CN(C(=O)CCC(=O)NCc2ccccc2)c2cc(Cl)ccc2O1 (stereo not drawn),92% (inactive)

row,Structure (SMILES),survival
1,Cc1cccc(NC(=O)c2c(C)oc3ncn(CC(C)C)c(=O)c23)n1,71% (inactive)
2,CC1CCN(c2ncnc3c2nnn3C)CC1,83% (inactive)
3,CCCN(CCC)c1nc(-c2ccccc2F)nc2ccccc12,1% (active)
4,Cc1nn(C(=O)c2cccc([N+](=O)[O-])c2C)c(C)c1S(=O)(=O)N1CCOCC1,64% (inactive)
5,Cc1ccc(NC(=O)Nc2nc3c(s2)CCCCCC3)cc1C,69% (inactive)
6,CCN(CC)S(=O)(=O)c1ccc2c(c1)N(CC(=O)Nc1cccc(C)c1C)C(=O)C1CCCN21 (stereo not drawn),-4% (active)
7,CCOc1ccc(OCC)c(NS(=O)(=O)c2c(C(=O)N3CCCCCC3)c(C)n(C)c2C)c1,71% (inactive)
8,CCn1c(C(=O)Nc2ccccc2C(=O)OC)cc2sc(Cl)cc21,43% (inactive)
9,COc1ccccc1OCCCCn1c(C2CC(=O)N(c3ccccc3Cl)C2)nc2ccccc21 (stereo not drawn),85% (inactive)
10,Clc1ccc(CNc2ccccn2)cc1,98% (inactive)
11,Cc1ccc(Cl)cc1N1CCN(CCCNC(=O)c2nnc(Cc3cccc(Cl)c3)o2)CC1,12% (active)
12,COc1ccc(N2CCN(CC(O)COc3ccc(C)cc3C)CC2)cc1 (stereo not drawn),87% (inactive)
13,Cc1ccc2c(c1)c1c(c(=O)n(-c3ccccc3)c(=O)n1CC(=O)NCC1CCCO1)n2C (stereo not drawn),72% (inactive)
14,c1ccc(-n2nc3ccc4nonc4c3n2)cc1,104% (inactive)
15,COc1ccc(-n2ncc3c(NCCCOC(C)C)ncnc32)cc1,-2% (active)
16,COc1ccc2cc(CNc3ccc(C)cc3)c(=O)n(CC(=O)Nc3ccc(C)cc3Cl)c2c1,74% (inactive)
17,O=C1NC(NS(=O)(=O)c2ccccc2)(C(F)(F)F)C(=O)N1c1ccc(F)cc1 (stereo not drawn),76% (inactive)
18,CCc1nccn1S(=O)(=O)c1cc(Br)ccc1Br,69% (inactive)
19,COc1cc(NS(=O)(=O)c2ccc3[nH]c4c(c3c2)CCCCCC4)cc(OC)c1,57% (inactive)
20,NC(=Nc1ccccc1)SC1CC(=O)N(c2ccccc2)C1=O (stereo not drawn),113% (inactive)
21,COc1ccc(Nc2cc(C(=O)NCc3ccccc3)c3ccccc3n2)cc1,112% (inactive)
